Screening results from PubChem.
TDP1 cell noCPT: qHTS for Inhibitors of human tyrosyl-DNA phosphodiesterase 1 (TDP1): qHTS in cells in absence of CPT. AID 686978, 2013. hit rate 15% among 420,000. DT40 Tdp1-/- hTDP1 cells, no CPT, ATP luminescence, 48 h. Potency, µM (highest dose often 46.2 µM), without a hit: at the top dose activity change, negative = growth inhibition, most hits filed as inhibitors; further: potency means the concentration at half of the fitted maximal effect; nearly all actives have a fitted effect of over 55% in size
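Luminescent ATP content (CellTiter-Glo) served as the growth readout. Knockout chicken DT40 cells expressing human TDP1 were exposed to compounds without camptothecin for a minimum 48 hr at 37 °C.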
HT1080 IDH1KD tx: toxicity to HT-1080 IDH1 knockdown cells (counter line). HT-1080 IDH1 knockdown viability, ATP luminescence, 48 h. Potency, µM (series often up to 46.1 µM), for inactives: top-dose activity, negative = toxicity, most hits filed as cytotoxic. hit rate 2% among 360,000. AID 686971;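 further: potency means the concentration at half of the fitted maximal effect; 0% = DMSO wells and -100% = cell-free medium wells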
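HT-1080-IDH1KD cells (IDH1 knocked down), 750/well in RPMI with 5% FBS, treated with compound 48 h at 37 degrees C. Viability by CellTiter-Glo luminescence, normalised to DMSO and no-cell wells; concentration-response curves classed.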
IL-1B inflam inh: blocks inflammasome-driven IL-1 beta release | THP-1 LPS/ATP IL-1B secretion, AlphaLISA, 16 h; active compounds read low | activity change, % at 57.5 µM | hit rate 4.7% among 360,000 | AID 743279; in the data active means activity change below about -50%; inconclusive means mostly about -30% to -49%
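Secreted IL-1B measured by AlphaLISA bead assay after 16 h compound exposure of THP-1 cells; compounds (final up to 57.5 uM) added 1 h before LPS (250 ng/mL) and ATP (1.25 mM) stimulation; lower signal means less secretion.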
TDP1 cell CPT: DT40-hTDP1 cell growth loss with CPT | chicken DT40 Tdp1-/-;hTDP1 cells + 20 nM CPT, ATP luminescence, 48 h | Potency, µM (series often up to 46.2 µM), for the others: top-dose activity change, negative = growth inhibition, usual class: inhibitors | hit rate 12% among 420,000 | AID 686979; further: potency means the concentration at half of the fitted maximal effect; nearly all actives have a fitted effect of over 55% in size
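Cell growth measured by CellTiter-Glo luminescence after a minimum 48 h, 37 C compound exposure with 20 nM CPT in Tdp1-knockout DT40 cells stably expressing hTDP1, seeded 400/well; qHTS titration format.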
HT1080-NT tox: kills 2HG-producing HT-1080-NT fibrosarcoma cells; AID 686970; hit rate 1.6% among 360,000; HT-1080-NT fibrosarcoma viability, CellTiter-Glo ATP luminescence, 48 h; Potency, µM (doses to about 46.1 µM), inactives show at the highest dose activity, negative = less viability, actives largely listed as cytotoxic;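 further: NT is the 2HG producing partner of a matched IDH1 knockdown line; potency means the concentration at half of the fitted maximal effect; 0% = DMSO-treated cells and -100% = media-only wells without cells; nearly all actives have a fitted effect of over 55% in size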
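Compounds were tested in concentration-response format on HT-1080-NT cells for 48 hours at 37 degrees C. Cell viability came from CellTiter-Glo luminescence; curves were classified by r2, response magnitude and activity.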
Numbers without * were called inactive; u = inconclusive; x = no result given; [ ] = dose if it differs, or a comment. An excerpt weighted towards active compounds, which were near 19% of everything screened. Unless noted, the call rests on the fitted dose curve; in most records, active means well fitted curve in the direction sought with a large enough effect; inconclusive means small, poorly fitted or top-dose-only effect, or another doubt; inactive means no such curve, though single readings can be large; an effect the other way counts as inactive or inconclusive. Unless noted, on the % scale 0 is the no-effect control and ±100 the full control effect.

SMILES	TDP1 cell noCPT	HT1080 IDH1KD tx	IL-1B inflam inh	TDP1 cell CPT	HT1080-NT tox
C(=N\n1cnnc1)/c1cn(Cc2ccccc2)c2ccccc12	-21.6%	u	-11.7	-11.7%	-29.8%
CCn1ncc(CNC(=O)C2(C)CC2(Cl)Cl)c1C (stereo unspecified)	-10.2%	-4.7%	14.3	-1.9%	-1.4%
O=C(C[n+]1cccc2ccccc21)c1ccc(F)cc1	-24.1%	x	x	-8.9%	x
Cc1ccc(NC(=O)C2CCN(C(=O)c3cnn(-c4ccccc4)c3-n3cccc3)CC2)cc1C	u	x	x	18.4µM*	x
O=c1[nH]c(SCc2ccccc2)nc2ccsc12	-27.1%	-28.2%	45.4	-4.0%	-21.9%
CCCc1nc2ccc(Cl)cn2c1Cc1ccccc1	4.11µM*	4.6%	20.9	6.51µM*	-1.3%
CCn1nc(C)c(CN2Cc3ccccc3OC(c3ccccc3OC)C2)c1C (stereo unspecified)	u	x	x	2.7%[9.04 µM]	x
CCN(CC)S(=O)(=O)c1cccc(C(=O)NC(Cc2c[nH]c3ccccc23)c2nnc3n2CCC3)c1 (stereo unspecified)	u	10.6%	-4.9	-4.5%	9.6%
CCOC(=O)C1=C(c2cccc(Oc3ccccc3)c2)NC(=S)NC1C (stereo unspecified)	23.1µM*	-8.1%[9.24 µM]	-19.3	u	u
O=[N+]([O-])c1ccc(OCCCCN2CCCCC2)cc1	-0.8%	2.7%	7.5	-0.6%	4.2%
CCn1cc(CN2CCCC(C(=O)c3ccc(-c4ccccc4)cc3)C2)cn1 (stereo unspecified)	25.9µM*	23.1µM*	-90.3*	u	u
CN1CCN(c2ncc3nc(CCc4ccccc4)c(=O)n(Cc4cccs4)c3n2)CC1	20.6µM*	x	x	u	x
COc1ccc(-c2csc3ncn(Cc4ccccc4)c(=O)c23)cc1	u	-18.6%	-10.4	u	-6.8%
O=c1cc(Cl)nc2ccccn12	-14.3%	5.4%	-11.1	-25.9%	28.3%
COc1ccc(/C=C/C(=O)N(C)C2CCCCC2)cc1Br	u	-17.8%	-67.9*	u	-4.4%
CC1CCN(C(=O)c2ccc(-c3ccccc3Cl)o2)CC1	u	-10.2%	-100.3*	-2.4%	0.6%
CC(=O)c1ccc(OCCCC(=O)Nc2cc(S(=O)(=O)N(C)C)ccc2C)cc1	-21.3%	-1.1%	10.4	-12.2%	0.9%
Cc1cccc(CN2C[C@]34C=C[C@@H](C[C@@H]3S2(=O)=O)O4)c1	-7.4%	6.7%	-6.9	-0.4%	7.5%
Cc1ccc(S(=O)(=O)N2CCN(CC(O)COc3ccccc3)CC2)cc1 (stereo unspecified)	-16.0%	-17.1%	15.8	3.7%	-2.5%
CCc1ccc(-c2cc(C(F)(F)F)n3nc(C(=O)Nc4c(C)nn(Cc5ccccc5C)c4C)cc3n2)s1	16.4µM*	-0.6%	19.1	18.4µM*	1.3%
Cc1ccsc1CN(C(=O)c1ccc(Br)cc1)C1CCS(=O)(=O)C1 (stereo unspecified)	-17.9%	x	x	-19.3%	x
COc1cc(C(=O)NC2CCCCC2)ccc1OCc1ccc(Cl)cc1Cl	-18.4%	13.1%	-17.0	-25.9%	0.3%
O=C(NCCCN1CCN(c2ccccc2F)CC1)c1sc2ncccc2c1-n1cccc1	20.6µM*	x	x	u	x
O=S(=O)(c1ccc(Br)s1)N1CCN(CCOc2ccccc2)CC1	u	-15.1%	u	20.6µM*	9.6%
O=c1c(-c2ccc3c(c2)OCCO3)coc2cc(O)cc(O)c12	u	13.1%	22.9	u	1.8%
SMILES	TDP1 cell noCPT	HT1080 IDH1KD tx	IL-1B inflam inh	TDP1 cell CPT	HT1080-NT tox
CCc1ccc(CCC(=O)Nc2ccc(OC)cc2)o1	-25.2%	u	11.6	-14.0%	-27.2%
COc1cc(NC(=O)CCS(=O)(=O)c2nc(-c3ccc4c(c3)OCO4)cc(C(F)(F)F)n2)cc(OC)c1OC	16.4µM*	x	x	u	x
Cn1c(SCCCC(=O)c2ccc(F)cc2)nnc1-c1ccncc1	u	4.8%	22.0	u	3.0%
Cc1cc(NC(=O)C(C)SCC(=O)N(C)CC(=O)Nc2ccccc2Br)no1 (stereo unspecified)	-8.6%	-4.1%	17.8	-4.7%	-9.4%
COc1cccc(NC(=O)C2CCN(c3nc4ccccc4nc3C(F)(F)F)CC2)c1	14.6µM*	x	x	23.1µM*	x
Cc1ccc(-c2nnc(-c3ccc4c(c3)OCO4)o2)cc1	-4.0%	24.7%	-6.1	5.5%	16.8%
COc1ccc(-c2c3c(cc4ncn(Cc5ccccc5)c24)COC3=O)cc1	23.1µM*	6.6%	17.8	u	1.9%
CCS(=O)(=O)c1ccc(O)c(NC(=O)c2cc(-c3ccccn3)nc3ccccc23)c1	u	-0.5%	19.6	u	-3.0%
COc1ccc(-c2nnc(SCc3c(C)noc3C)n2N)cc1OC	-6.8%	-3.5%	0.0	-13.6%	1.4%
O=C(/C=C/c1ccccc1Cl)N(Cc1ccccc1)C1CCS(=O)(=O)C1 (stereo unspecified)	u	0.0%	u	u	0.1%
COc1ccc(NC(=O)CN(C)C(=O)C(Sc2ccccc2)c2ccccc2)cc1 (stereo unspecified)	u	-8.4%	6.1	16.4µM*	-0.6%
CCCCCCC1CCC(C(=O)Nn2c(C)nc3ccccc3c2=O)CC1 (stereo unspecified)	18.4µM*	12.3%	24.2	u	14.2%
CCOC(=O)C1C(c2ccc3c(c2)OCO3)NC(=O)NC1(O)C(F)(F)F (stereo unspecified)	13µM*	21.6%	0.0	9.2µM*	14.8%
CCN(CC)S(=O)(=O)c1ccc(N2CCOCC2)c(NC(=O)COc2ccccc2C)c1	18.4µM*	-8.5%	-55.8*	20.6µM*	-6.6%
O=[N+]([O-])c1ccc(CN2CCSCC2)cc1	-15.6%	7.4%	-14.6	7.0%	17.3%
N#Cc1ccc(C(=O)Nc2ccc(N3CCN(C(=O)c4ccco4)CC3)cc2)c(F)c1	-16.4%	-16.0%	u	-21.1%	-0.6%
CSc1cccc(N2C(=O)N(CC(=O)NCc3ccccc3Cl)c3ccccc3S2(=O)=O)c1	16.4µM*	x	x	u	x
Cc1ccc([C@H]2C[C@@H](O)[C@H](n3cc(-c4ccc(F)cc4)nn3)CN2Cc2cccs2)cc1	u	10.9%	-15.5	u	-7.6%
COc1ccc(CN(C(=O)CSc2nnc(-c3c[nH]c4ccccc34)o2)c2ccc(F)cc2)cc1OC	9.2µM*	u	-82.8*	8.2µM*	u
CCOC(=O)c1cc(-c2ccc(OC)cc2)n(CCC(=O)NC2CCC(C)CC2)c1C (stereo unspecified)	23.1µM*	x	x	16.4µM*	x
COc1cc2c(cc1OC)C1C(=O)c3c(O)cc4c(c3OC1CO2)C=CC(C)(C)O4 (stereo unspecified)	0.411µM*	x	x	0.651µM*	x
COc1ccc(C(=O)NCC(c2cccnc2)N2CCN(c3ccccc3OC)CC2)cc1 (stereo unspecified)	11.6µM*	x	x	18.4µM*	x
